Screening data from PubChem.
In the library only some 6.1% were active in any assay of this set; here they are far more common.
D1 ag = agonists of human D1 dopamine receptor | AID 504660 | activation, % at 2 µM | HEK293 T-REx D1 cells, calcium flux, agonist mode | P21728 | 360,000 tested, 1% active; in the data active = activation above about 30%
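Inducible HEK293 T-REx D1 cells, force-coupled to calcium signalling, were plated at 4000 cells/well with tetracycline and held overnight at 30 C. After no-wash calcium dye loading, compound-evoked calcium rise over 180 s flagged agonists.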
D1 antagonist = human D1 dopamine receptor antagonism; HEK293 TREx D1 cells, calcium flux, dopamine EC80; stronger effect = lower value; 360,000 tested, 3.2% active; P21728; activity change, negative = inhibition, % at 10 µM; in the data active = activity change below about -30%
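Calcium flux readout: force-coupled, inducible Hek293 Trex D1 line, cells induced overnight at 30 C with tetracycline, dye-loaded 30–90 min at RT. Antagonism scored against EC80 dopamine challenge given 180 s after compound.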
D3 ag = D3 dopamine receptor (human) agonism; P35462; D3R DiscoveRx beta-arrestin cells, luminescence, 90 min; max activation, %; 410,000 tested, 0.58% active; AID 652048; in the data active = max activation above about 30%
Target sequence (P35462 whole entry, looked up): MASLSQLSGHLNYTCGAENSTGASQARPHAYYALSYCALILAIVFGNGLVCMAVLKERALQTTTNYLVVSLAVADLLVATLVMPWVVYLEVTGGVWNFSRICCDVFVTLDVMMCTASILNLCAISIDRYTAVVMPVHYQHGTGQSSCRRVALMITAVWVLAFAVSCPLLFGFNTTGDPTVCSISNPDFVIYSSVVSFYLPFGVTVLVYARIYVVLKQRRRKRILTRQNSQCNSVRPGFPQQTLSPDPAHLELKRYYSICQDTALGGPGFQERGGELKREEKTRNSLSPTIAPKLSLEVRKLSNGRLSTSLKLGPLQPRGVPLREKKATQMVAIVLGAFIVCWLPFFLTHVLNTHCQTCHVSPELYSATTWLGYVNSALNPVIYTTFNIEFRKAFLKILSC
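Agonist mode: compounds and dopamine controls were applied to plated cells for 90 min at 37 degrees C after an overnight attachment at 1500 cells/well. Luminescent read-out followed 30 - 60 minutes at room temperature with DiscoveRx detection reagent.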
D1 potentiator = potentiators of human D1 dopamine receptor. P21728. HEK293 TREx D1 cells, calcium flux, dopamine EC20 potentiation. potentiation, % at 10 µM. 360,000 tested, 0.036% active. AID 504651; in the data active = potentiation above about 30%
DRD3 antagonist = D3 dopamine receptor (human) antagonism; P35462; D3R cells, DiscoveRx beta-arrestin luminescence, antagonist mode; stronger effect = lower value; max response, negative = inhibition, %; 360,000 tested, 2.5% active; AID 652054; in the data active = max response below about -50%
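Cells plated overnight at 1500 cells/well, then exposed to library compounds with dopamine controls for 90 minutes at 37 degrees C. DiscoveRx reagent added for 30–60 minutes at room temperature; luminescence read, quantitative HTS format.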
ERG-DNA inh = inhibitors of human ERG Ets domain-DNA interaction | 370,000 tested, 0.028% active | Potency, µM (titrated, usually from 76.9 µM), most hits filed as inhibitors | fluorescence polarization, His-ERG Ets domain / labelled DNA | AID 624246; active = well fitted inhibition curve with a large enough effect in the polarisation, with a control signal flat; the % refers to the polarisation;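 note: polarization taken with two DNA probes labelled with fluorescein and Texas red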
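His-tagged ERG Ets domain (1 uM in the protein solution; 300mM KCl, 50mM Tris-HCl, 1mM EDTA, 1mM DTT, pH 7.5) received compound, then a probe mix of 5 nM fluorescein-DNA and 100nM Texas-615-DNA. Fluorescence polarization was read for both dyes.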
A number is an active result; ! = a repeat was not active.

Cc1ccccc1CNCCCSc1nnnn1-c1ccccc1 was read as D1 ag 36, D1 antagonist inactive, D3 ag inactive, D1 potentiator inactive and ERG-DNA inh inactive.
COc1cccc(-c2csc3nc[nH]c(=O)c23)c1 was read as D1 ag inactive, D1 antagonist -33.5, D3 ag inactive, D1 potentiator inactive, DRD3 antagonist inactive and ERG-DNA inh inactive.
For O=[N+]([O-])c1ccc(NC(=S)NCc2ccncc2)cc1 the results were D1 ag 32, D1 antagonist -41, D3 ag inactive, D1 potentiator inactive, DRD3 antagonist inactive and ERG-DNA inh inactive.
`Cc1ccc(C(O)c2ncc(-c3cccc(C(F)(F)F)c3)[nH]2)cc1` (stereo unspecified) gave D3 ag inactive and DRD3 antagonist inactive.
Screening COc1ccc(CCCc2nnc(SCC(=O)Nc3ccc(C)c(C)c3)o2)cc1 returned D1 ag inactive, D1 antagonist -32!, D3 ag inactive, D1 potentiator inactive, DRD3 antagonist inactive and ERG-DNA inh inactive.
O=C(CSc1nnnn1-c1ccc(F)cc1)NNC(=O)c1ccco1 was read as D1 ag inactive, D1 antagonist inactive, D3 ag inactive, D1 potentiator inactive, DRD3 antagonist inactive and ERG-DNA inh inactive.
Screening COc1ccc(CCNC(=O)C2CCC(=O)N2S(=O)(=O)c2ccc(C)cc2)cc1 (stereo unspecified) returned D1 ag inactive, D1 antagonist inactive, D3 ag inactive, D1 potentiator inactive, DRD3 antagonist inactive and ERG-DNA inh inactive.
`O=S1(=O)c2ccccc2N(Cc2ccc(Cl)cc2F)c2ccccc21` gave D1 ag inactive, D1 antagonist inactive, D3 ag inactive, D1 potentiator inactive and ERG-DNA inh inactive.
`CCC1Oc2ccc(C)cc2N(CC(=O)NCCCN2CCCC2)C1=O` (stereo unspecified) gave D1 ag inactive, D1 antagonist inactive, D3 ag inactive, D1 potentiator inactive, DRD3 antagonist -68 and ERG-DNA inh inactive.
For COc1ccc(F)cc1C(=O)C1CCCN(Cc2ccc3c(c2)OCCO3)C1 (stereo unspecified) the results were D1 ag inactive, D1 antagonist inactive, D3 ag inactive, D1 potentiator inactive, DRD3 antagonist -105 and ERG-DNA inh inactive.
CCOc1ccc(-n2c(C)cc(/C=N/NC(=O)C(N)=O)c2C)cc1 was read as D1 ag inactive, D3 ag inactive, D1 potentiator inactive, DRD3 antagonist inactive and ERG-DNA inh inactive.
Screening CC(C)(CN1CCCC1)NC(=O)C1CCC(=O)N(CCCN2CCOCC2)C1 (stereo unspecified) returned D1 ag inactive, D1 antagonist inactive, D3 ag inactive, D1 potentiator inactive, DRD3 antagonist inactive and ERG-DNA inh inactive.
Nc1c(C(=O)N/N=C/c2cccnc2)oc2nc(-c3ccco3)cc(-c3ccco3)c12 was read as D1 ag inactive, D1 antagonist -31, D3 ag inactive, D1 potentiator inactive, DRD3 antagonist inactive and ERG-DNA inh inactive.
`O=C(COc1ccc(Br)cc1)Nc1ccc2c(c1)C(=O)NC2=O` gave D1 ag inactive, D1 antagonist inactive, D3 ag inactive, D1 potentiator inactive, DRD3 antagonist inactive and ERG-DNA inh inactive.
CCCC(=O)NC1=C(Cl)C(=O)c2ccccc2C1=O was read as D3 ag inactive, DRD3 antagonist -68 and ERG-DNA inh inactive.
`O=C(Nc1ccccc1Oc1ccccc1)C1=COCCO1` gave D1 ag inactive, D1 antagonist inactive, D3 ag inactive, D1 potentiator inactive, DRD3 antagonist inactive and ERG-DNA inh inactive.
CCCCCCCNC(=O)C1(CC2CC(c3ccccc3)=NO2)CCN(C(=O)c2ccccc2)CC1 (stereo unspecified) was read as D1 ag inactive, D1 antagonist inactive, D3 ag inactive, D1 potentiator inactive, DRD3 antagonist inconclusive and ERG-DNA inh inactive.
For CCCCNC(=S)Nc1ccc(C(F)(F)F)cc1 the results were D1 ag inactive, D1 antagonist -33, D3 ag inactive, D1 potentiator inactive, DRD3 antagonist inactive and ERG-DNA inh inactive.
For CCc1ccccc1NC(=S)NC1CC2CCCC(C1)N2Cc1cccs1 (stereo unspecified) the results were D1 ag inactive, D1 antagonist inactive, D3 ag inactive, D1 potentiator inactive and DRD3 antagonist -76.
`O=C(O)c1ccc(NC(=S)N2CCCCC2)cc1` gave D1 ag inactive, D1 antagonist -73, D3 ag inactive, D1 potentiator inactive, DRD3 antagonist inactive and ERG-DNA inh inactive.
For c1ccc(-c2csc(Nc3ccccn3)n2)cc1 the results were D1 ag inactive, D1 antagonist inactive, D3 ag inactive, D1 potentiator inactive, DRD3 antagonist inactive and ERG-DNA inh inactive.
Screening CCn1cc(C(=O)NCCCN2CCCC(C)C2)c(=O)c2cc(S(=O)(=O)N(C)C3CCCCC3)ccc21 (stereo unspecified) returned D1 ag inactive, D1 antagonist -79!, D3 ag inactive, D1 potentiator inactive, DRD3 antagonist inactive and ERG-DNA inh inactive.
Screening CCC(C)(C)c1ccc(OCCCC[n+]2ccc(C)cc2)c(C(C)(C)CC)c1 returned D1 ag 127, D1 antagonist inactive, D3 ag inactive, D1 potentiator inactive, DRD3 antagonist inactive and ERG-DNA inh inactive.
Screening CCCCC(=O)OCc1cn(-c2ccc(Cl)cc2)nn1 returned D1 ag inactive, D1 antagonist inactive, D3 ag inactive, D1 potentiator inactive, DRD3 antagonist inactive and ERG-DNA inh inactive.
For N=C1/C(=C\c2coc3ccccc3c2=O)C(=O)N=C2SC=CN12 the results were D1 ag 342, D1 antagonist inactive, D3 ag inactive, D1 potentiator inactive, DRD3 antagonist inactive and ERG-DNA inh inactive.
Screening Cn1cccc1C(=O)NNC(=O)COc1ccccc1F returned D1 ag inactive, D1 antagonist -47, D3 ag inactive, D1 potentiator inactive, DRD3 antagonist inactive and ERG-DNA inh inactive.
`O=C(NC(C(=O)c1ccccc1)N1CCOCC1)c1ccccc1` (stereo unspecified) gave D1 ag inactive, D1 antagonist inactive, D3 ag inactive, D1 potentiator inactive, DRD3 antagonist inactive and ERG-DNA inh inactive.
`COc1cccc2[nH]c(=O)c(-c3ccccc3)cc12` gave D1 ag inactive, D1 antagonist inactive, D3 ag inactive, D1 potentiator inactive, DRD3 antagonist inactive and ERG-DNA inh inactive.
`COc1ccc(C)cc1NC(=O)c1cc2c(s1)-c1ccccc1SC2` gave D1 ag inactive, D1 antagonist -32, D3 ag inactive, D1 potentiator inactive and ERG-DNA inh inactive.
Screening c1csc(C2Nc3cccc4cccc(c34)N2)c1 returned D1 ag inactive, D1 antagonist inactive, D3 ag inactive, D1 potentiator inactive, DRD3 antagonist -70 and ERG-DNA inh inactive.
